Compounds without any hit were thinned out: in the full panel of roughly 79,000, 15% have a hit. The source made the active and inactive calls. Rule as the data show it: active = growth inhibition above about 70%; inactive = the rest.
Key:
[1] = NCI Yeast Anticancer Drug Screen. Data for the rad50 strain (AID 155);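 also: 0% = growth of vehicle-only cultures of the same strain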; conditions: S. cerevisiae rad50 strain growth inhibition; at 50.0 µM; active compounds read high
How it was run: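 Cells are treated with compound, grown, and their growth is then scored against vehicle-only cultures of the same repair-deficient yeast strain.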

[2] = NCI Yeast Anticancer Drug Screen. Data for the mec2-1 strain (AID 157); conditions: S. cerevisiae mec2-1 strain, at 50.0 µM, active compounds read high
How it was run: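 Strain: mec2-1 (DNA repair/cell cycle alteration). Compound exposure, then growth measured; inhibition expressed relative to vehicle.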

[3] = NCI Yeast Anticancer Drug Screen. Data for the sgs1 mgt1 strain (AID 161);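 also: 0% = growth of cultures given vehicle only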; conditions: S. cerevisiae sgs1 mgt1 strain, at 50.0 µM, active compounds read high
How it was run: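 Inhibition of yeast growth, normalised to vehicle-treated controls, is reported for a strain bearing genetic alterations in DNA damage repair.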

[4] = NCI Yeast Anticancer Drug Screen. Data for the cln2 rad14 strain (AID 165);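 also: 0% = growth equal to vehicle treated cultures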; conditions: S. cerevisiae cln2 rad14 strain, at 50.0 µM, active compounds read high
How it was run: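 Compounds are applied to the cln2 rad14 yeast strain, and growth is then compared with that of vehicle-treated cultures to give inhibition.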

[5] = NCI Yeast Anticancer Drug Screen. Data for the mlh1 rad18 strain (AID 175); conditions: S. cerevisiae mlh1 rad18 strain growth inhibition; at 50.0 µM; active compounds read high
How it was run: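 Read-out is yeast growth inhibition, calculated against vehicle-only controls. The compound was applied to a strain engineered with DNA damage repair alterations.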

[6] = NCI Yeast Anticancer Drug Screen. Data for the bub3 strain (AID 167); conditions: S. cerevisiae bub3 mutant strain, at 50.0 µM, active compounds read high
How it was run: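 Part of a panel of yeast mutants defective in DNA damage repair or cell cycle regulation. Each strain is grown with compound, and inhibition is calculated relative to solvent-treated cultures.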

Measured: growth inhibition

Nc1ccccc1CO
inactive: [1] 3% | [2] 2.4% | [3] 2.25% | [4] -0.05% | [5] 7.1%

O=[N+]([O-])/C(Cl)=C(/C(Cl)=C(Cl)Cl)N1CCOCC1
inactive: [1] 5.55% | [2] 4.8% | [3] 44% | [4] 6.35% | [5] 11.7%

CCN(CC)c1ccc(NCC(O)c2cc(Cl)ccc2OC)cc1 (stereo unspecified)
inactive: [1] -11.8% | [2] -5.75% | [3] 15.6% | [4] 22.8% | [5] -1.65%

CN(C)Cc1cc(N=Nc2c(Cl)cccc2Cl)ccc1O
inactive: [1] 14.4% | [2] 19.8% | [3] 8.35% | [4] 1.95% | [5] 18.4%

CC(=O)Nc1ccc(S(=O)(=O)Nc2c(-c3ccccc3)[nH]c(C)c2C(C)=O)cc1
inactive: [1] 1.65% | [2] 7.85% | [3] -10.3% | [4] -0.65% | [5] 13.8%

Cc1ccc(C2=NO[C@@H]3C(=O)N(c4ccc(Cc5ccc(N6C(=O)[C@H]7C(c8ccc(C)cc8)=NO[C@H]7C6=O)cc5)cc4)C(=O)[C@H]23)cc1
inactive: [1] -0.4% | [2] 30.1% | [3] 29.1% | [4] 32.4% | [5] 20.1%

CN1CCC(C[CH2][Sn]([c]2ccccc2)([c]2ccccc2)[c]2ccccc2)CC1
inactive: [1] 51.1% | [3] 50.7% | [4] 63% | [6] 49% | [5] 57.5%
active: [2] 99.3%

CC(O)C(O)C(O)C(O)C#N (stereo unspecified)
inactive: [1] 20.6% | [2] 18% | [3] 12.2% | [4] 11% | [5] 10.1%

Nc1ccc(S(=O)(=O)N/N=C/c2ccccc2)cc1
inactive: [1] 10.2% | [2] -0.4% | [3] 12.1% | [4] 34.4% | [5] 29.8%

N#Cc1ncn(CCO)c1N
inactive: [1] 8.7% | [2] -22.4% | [3] 3.3% | [4] 3.9% | [5] -43.5%

CC(C)(C)C1CCC2c3c([nH]c4ncccc34)C3C(=O)N(c4ccccc4)C(=O)C3C2C1 (stereo unspecified)
inactive: [1] 20.4% | [2] -6.15% | [3] 1.7% | [4] -67.2% | [5] -7.85%

N/C(=N\N=C\c1ccccn1)NO
inactive: [1] 1.05% | [2] -12.6% | [3] -5.35% | [4] -6.95% | [5] 0.7%

CNC(=O)OCc1c(COC(=O)NC)c(-c2ccc(C(C)(C)C)cc2)n(C)c1C
inactive: [1] 3.45% | [2] 12.9% | [3] 5.5% | [4] -2.75% | [5] 22.1%

COc1cc(C2C3=C(COC3=O)Oc3cc4c(cc32)OCO4)ccc1OC(C)=O (stereo unspecified)
inactive: [1] 20.7% | [2] 5.55% | [3] -13.8% | [4] 21.1% | [5] -5.2%

Cc1cc(C)[n+]([O-])c(C)c1
inactive: [1] -14.6% | [2] -8.85% | [3] -2.75% | [4] -8.6% | [5] -2.85%

O=C(CP(c1ccccc1)c1ccccc1)c1cccc(C(=O)CP(c2ccccc2)c2ccccc2)c1
inactive: [1] -4.3% | [2] -22.1% | [3] -5.05% | [4] -8.6% | [5] -19.4%

NS(=O)(=O)c1ccc(NC(NC(=O)C(C(F)(F)F)C(F)(F)F)(C(F)(F)F)C(F)(F)F)cc1
inactive: [1] 16.6% | [2] 15.1% | [3] -6.2% | [4] -8.25% | [5] -0.8%

COc1ccc(C=Nc2ccc(O)cc2)cc1
inactive: [1] 5.45% | [2] -2.3% | [3] -8.35% | [4] 34.1% | [5] -13.9%

CCCNS(C)(=O)=O
inactive: [1] 7.25% | [2] 1.2% | [3] 10.2% | [4] 3.15% | [5] 3.6%

CC(=O)OCC1OC(Sc2cccc3ccccc23)C(OC(C)=O)C(OC(C)=O)C1OC(C)=O (stereo unspecified)
inactive: [1] -16.8% | [2] -5.8% | [3] -4.75% | [4] -20.8% | [5] 3.4%

CC(C)CN(CC(C)C)C(=O)c1ccc([N+](=O)[O-])cc1
inactive: [1] -7.3% | [2] 22.8% | [3] 16.9% | [4] -26.2% | [5] 20.9%

CN(C)CCN1C(=O)c2c(c3cccn3c3c2cnn3-c2ccccc2)C1=O
inactive: [1] 36.8% | [2] 12.1% | [3] 34% | [4] -43% | [5] 32.6%

O=[N+]([O-])c1ccc(NC(CO)C(O)C(O)C(O)CO)c([N+](=O)[O-])c1 (stereo unspecified)
inactive: [1] 12.3% | [2] -4.85% | [3] -0.85% | [4] -6.45% | [5] -7.4%

C/C(=N\NC(=O)c1ccccc1O)c1cccc(/C(C)=N/NC(=O)c2ccccc2O)n1.O=S(=O)([O-])[O-].[Fe+2]
inactive: [1] 11.4% | [2] 38.8% | [3] 39.5% | [4] -0.9% | [5] 40.7%

COC(=O)c1ccc(C)[nH]1
inactive: [1] -12.8% | [2] 10.4% | [3] -22.2% | [4] 26.6% | [5] -1.8%

CC1CCC(O)CC1C (stereo unspecified)
inactive: [1] -17.9% | [2] -24.6% | [3] -57% | [4] 27.2% | [5] -10.1%

CCC1(C#N)N=C(c2ccccc2)c2ccccc2N1C(=O)OC (stereo unspecified)
inactive: [1] 5.7% | [2] -1.9% | [3] 17.8% | [4] -28.9% | [5] 18.1%

CCNc1ncc2nc(CC(=O)OC)c(=O)n(CC)c2n1
inactive: [1] -10.3% | [2] 1.6% | [3] 4.75% | [4] -75.6% | [5] -4.4%

O=C(O)/C=C\c1cccc([N+](=O)[O-])c1
inactive: [1] 11.9% | [2] -16.4% | [3] 7.4% | [4] 22.3% | [5] -14.8%

c1ccc(-c2c[s+]cc(-c3ccccc3)c2)cc1
active: [1] 98.7% | [2] 98.9% | [3] 99.2% | [4] 98.5% | [5] 99.2%

Cc1cc(C(=O)O)c(C#N)c(=O)n1C
inactive: [1] -1.55% | [2] 5.3% | [3] -12.6% | [4] -13.6% | [5] 8.55%

CC[C@@H]1CN(C)[C@H]2Cc3c([nH]c4ccccc34)C(=O)C[C@H]1C2C(=O)OC (stereo partly specified)
inactive: [1] 13.5% | [2] -14.5% | [3] -19.6% | [4] -47.3% | [5] 18.7%

COC(=O)C1CCC(=O)N1CN(C(C)=O)c1ccccc1 (stereo unspecified)
inactive: [1] 10.1% | [2] 8.6% | [3] -14.1% | [4] 9% | [5] -30.6%

CCCC(=O)OCC(C)(C)COC(=O)CCC
inactive: [1] -5.65% | [2] -13.2% | [3] 10.9% | [4] 3.5% | [5] 6.6%

CCOC(=O)c1c(Br)c(-c2ccc(OC)cc2)c(Br)n1C
inactive: [1] -12.8% | [2] 9.8% | [3] -22.2% | [4] -48% | [5] -5.95%

Cc1ncc2c(n1)CCC1=C2OS(=O)(=O)CC1N(C)C (stereo unspecified)
inactive: [1] -24.1% | [2] -0.45% | [3] -3.3% | [4] 1.6% | [5] -22.4%

COC(c1ccccc1)(c1ccccc1)c1cc(NS(=O)(=O)c2ccccc2)ccc1NS(=O)(=O)c1ccccc1
inactive: [1] 14.2% | [2] 3.9% | [3] 13% | [4] -17.1% | [5] 8.05%

COC(=O)Nc1cccc(NC(=O)C(=O)O)c1
inactive: [1] -0.1% | [2] 3.75% | [3] -0.95% | [4] -29.4% | [5] -0.9%

CCN(CC)CCNc1ccc2ncn3c4c(OC)cccc4c(=O)c1c23
inactive: [1] 2.7% | [2] -17.1% | [3] 21.8% | [4] 18.4% | [5] 67.2%

Source: PubChem BioAssay (NCI)
